Pf Dd2 inh – blocks growth of Plasmodium falciparum Dd2 parasites; P. falciparum Dd2 growth, SYBR Green, 72 h; stronger effect = lower value; activity change, % at 10 µM; 2.3% of 94,000 active; in the data active means activity change below about -80%; inconclusive means no clear call, values can overlap the other calls
T cruzi growth-1 – T. cruzi proliferation inhibition. inhibition, % at 8.34 µM. 5.9% of 77,000 active. AID 624255. T. cruzi beta-gal in NIH3T3, GalScreen luminescence, 90 h;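 active means mean inhibition above about 93%, with at least 55% of replicates each passing it, limit read from the data, passing the limit was not always enough; inconclusive means only one of those two conditions holds; inactive means neither condition holds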
C diff growth – inhibitors of Clostridium difficile growth; AID 1259249; growth activity, negative = inhibition, % at 16 µg/mL (by protocol); Clostridium difficile clinical isolate growth, OD600, 24 h; stronger effect = lower value; 0.25% of 86,000 active;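 active means mean growth activity at or below -80% and every replicate also at or below -80%; inconclusive means mean at or below -80% but some replicate above -80%; inactive means mean growth activity above -80%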;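 further: 0% = DMSO wells and -100% = levofloxacin 16 µg/mL wells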
T cruzi growth-2 – inhibitors of T. cruzi proliferation. T. cruzi beta-gal in NIH3T3, GalScreen luminescence, 90 h. shares compounds with T cruzi growth-1. inhibition, % at 8.35 µM. AID 651739. 72% of 5,600 active;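 active means mean replicate inhibition above about 95% and at least 55% of replicates individually reaching it, limit read from the data; inconclusive means only one of the two criteria is met; inactive means neither criterion is met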
T cruzi growth-3 – inhibitors of T. cruzi proliferation; shares compounds with T cruzi growth-1; inhibition, % at 2.09 µM; 21% of 5,600 active; T. cruzi beta-gal in NIH3T3, GalScreen luminescence, 90 h; AID 651740;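 active means mean inhibition above about 95%, with at least 55% of replicates also reaching it, limit read from the data; inconclusive means meets just one of the two conditions; inactive means meets neither condition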;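 further: plate controls were neutral control median for no effect and positive control median for full effect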
NIH3T3 tox – kills mouse NIH/3T3 fibroblasts. shares compounds with T cruzi growth-1. NIH/3T3 viability, CellTiter-Glo ATP luminescence, 90 h. cytotoxicity (signal decrease), % at 8.35 µM. 14% of 5,600 active. AID 651742;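 active means mean signal decrease across replicates above about 35% based on untreated-well scatter, with enough replicates individually passing, limit read from the data; inconclusive means no rule stated though some were filed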;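 further: 0% = median of neutral control wells and 100% = median of positive control wells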
NIH3T3 tox 2 – kills mouse NIH/3T3 fibroblasts; shares compounds with T cruzi growth-1; 56% of 5,600 active; AID 651744; NIH/3T3 viability, CellTiter-Glo ATP luminescence, 90 h; inhibition, % at 24.9 µM;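 active means mean loss of cell viability signal at or above a set limit, and enough replicates individually reaching it; inconclusive means meets only the mean limit or only the replicate share; inactive means meets neither condition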;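 further: 0% = median of neutral control wells and 100% = median of positive control wells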
The depositor's hits bear a star; u = inconclusive; x = no result given. Rows were chosen to be rich in hits. Some 6.7% of all compounds tested hit in one or more screens of this group.

SMILES	Pf Dd2 inh	T cruzi growth-1	C diff growth	T cruzi growth-2	T cruzi growth-3	NIH3T3 tox	NIH3T3 tox 2
COc1ccc(-c2ccc([C@@H]3[C@@H](C#N)N(C(=O)CN(C)C)[C@@H]3CO)cc2)cc1	-30.6	108.5*	-5.6	76.6	3.0	28.4	21.6
C[C@H](CO)N1C[C@H](C)[C@H](CN(C)C(=O)Nc2cccc3ccccc23)OCCCC[C@H](C)Oc2ccc(NS(=O)(=O)c3ccc(F)cc3)cc2C1=O	-30.9	27.9	-10.6	x	x	x	x
COc1ccc(S(=O)(=O)N(C)C[C@H]2OCCCC[C@H](C)Oc3ccc(NC(=O)Nc4cccc5ccccc45)cc3C(=O)N([C@H](C)CO)C[C@@H]2C)cc1	-20.8	76.6	0.2	x	x	x	x
COc1ccccc1CNC(=O)C[C@H]1C[C@H]2c3cc(NC(=O)NC4CCCC4)ccc3O[C@H]2[C@H](CO)O1	-19.1	109.4*	6.2	107.7*	28.1	-4.7	9.4
CO[C@@H]1CN(C)C(=O)c2cc(NC(=O)Nc3cc(F)ccc3F)ccc2OC[C@H](C)NC[C@@H]1C	-47.6	35.0	x	x	x	x	x
N#C[C@H]1[C@H](c2ccc(C#CC3CCCC3)cc2)[C@@H](CO)N1S(=O)(=O)c1ccccc1	-52.6	100.0*	7.9	95.5*	99.2*	-13.4	105.7*
C[C@H](CO)N1C[C@H](C)[C@@H](CN(C)Cc2ccc3c(c2)OCO3)OCCCC[C@H](C)Oc2ccc(NC(=O)Nc3cccc4ccccc34)cc2C1=O	-67.1	u	x	103.2*	110.5*	33.2	42.1*
C[C@H]1CCCCO[C@@H](CN(C)Cc2ccc(C(=O)O)cc2)[C@@H](C)CN([C@@H](C)CO)C(=O)c2cc(NC(=O)C3CCCCC3)ccc2O1	10.1	-17.9	-2.3	x	x	x	x
COc1ccc(CN(C)C[C@H]2OCCCC[C@H](C)Oc3ccc(NS(=O)(=O)c4ccc(OC)cc4)cc3C(=O)N([C@H](C)CO)C[C@@H]2C)cc1	-24.4	20.1	0.4	x	x	x	x
COc1ccc(C#Cc2ccc3c(c2)[C@H]2[C@H](CCN2C(=O)C2CC2)[C@H](CO)N3)cc1	-46.1	103.9*	-11.3	110.5*	67.3	0.3	41.0*
COc1ccc(S(=O)(=O)Nc2ccc3c(c2)C(=O)N([C@H](C)CO)C[C@@H](C)[C@H](CN(C)Cc2ccc4c(c2)OCO4)OCCCC[C@H](C)O3)cc1	-54.1	u	-1.1	108.4*	50.4	5.8	105.0*
CO[C@@H]1CN(C)C(=O)c2ccc(NS(C)(=O)=O)cc2OC[C@H](C)N(Cc2cncnc2)C[C@@H]1C	23.3	-32.3	x	x	x	x	x
CC=Cc1ccc2n(c1=O)C[C@@H]1[C@@H](CO)[C@H](C(=O)NCCC)[C@H]2N1CC1CC1 (mixture of isomers)	6.5	101.9*	-0.7	31.0	-44.5	14.3	-15.0
C[C@@H]1CN([C@@H](C)CO)C(=O)Cc2cc(N(C)C)ccc2O[C@H]1CN(C)S(=O)(=O)c1ccc(F)cc1	-6.6	x	-7.3	x	x	x	x
C[C@@H]1CN([C@H](C)CO)C(=O)c2cc(-c3cncnc3)cnc2O[C@@H]1CN(C)C(=O)c1cccc(F)c1	21.4	13.3	-2.5	x	x	x	x
C[C@@H]1CN([C@@H](C)CO)C(=O)c2cc(NC(=O)Nc3cccc4ccccc34)ccc2O[C@@H](C)CCCCO[C@@H]1CN(C)Cc1ccc2c(c1)OCO2	-90.1*	102.3*	x	110.4*	74.9	13.5	23.3
CC(=O)NC[C@@H]1[C@@H](c2ccc(C3=CCCCC3)cc2)[C@@H](CO)N1C(=O)NC(C)C	3.4	56.8	-9.6	x	x	x	x
CN1c2ccc(-c3ccc(C#N)cc3)cc2[C@@H]2[C@@H](CCN2C(=O)Nc2ccccc2F)[C@@H]1CO	14.8	83.7	-12.2	x	x	x	x
CNC[C@@H]1OCCCC[C@@H](C)Oc2ccc(NS(C)(=O)=O)cc2C(=O)N([C@@H](C)CO)C[C@@H]1C	-17.8	12.8	-3.7	x	x	x	x
C[C@@H]1CN([C@@H](C)CO)C(=O)c2cc(NC(=O)C3CCCCC3)ccc2O[C@@H](C)CCCCO[C@H]1CN(C)Cc1ccc(C(F)(F)F)cc1	-55.9	u	16.9	88.8	116.1*	25.9	7.1
C[C@@H]1CN([C@H](C)CO)C(=O)c2cc(NC(=O)Nc3cccc4ccccc34)ccc2O[C@@H](C)CCCCO[C@H]1CN(C)S(=O)(=O)c1ccccc1	-33.1	-33.4	-1.8	x	x	x	x
CCCC(=O)Nc1ccc2c(c1)OC[C@H](C)N(C(=O)c1ccccc1F)C[C@@H](C)[C@@H](OC)CN(C)C2=O	x	7.6	x	x	x	x	x
O=S(=O)(c1ccccc1)N1CC[C@H]2[C@H](CO)Nc3ccc(-c4ccccc4F)cc3[C@H]21	61.5	101.7*	70.6	101.5*	68.7	59.3*	67.3*
C[C@@H]1CN([C@@H](C)CO)C(=O)c2cccc(NS(C)(=O)=O)c2O[C@@H]1CN(C)Cc1ccc(C(=O)Nc2ccccc2N)cc1	-7.1	105.4	-0.6	x	x	x	x
C[C@H]1CN([C@@H](C)CO)C(=O)Cc2cc(NS(=O)(=O)c3ccccc3)ccc2O[C@@H]1CN(C)C	-3.9	x	4.4	x	x	x	x
SMILES	Pf Dd2 inh	T cruzi growth-1	C diff growth	T cruzi growth-2	T cruzi growth-3	NIH3T3 tox	NIH3T3 tox 2
O=C(Nc1cccc(Cl)c1)N[C@@H]1CC[C@@H](CCNC(=O)C2CCCC2)O[C@@H]1CO	-11.5	x	-10.6	x	x	x	x
C[C@@H]1CN([C@H](C)CO)C(=O)Cc2cc(NC(=O)C3CC3)ccc2O[C@H]1CN(C)Cc1ccc(C(F)(F)F)cc1	-1.1	71.6	-0.2	x	x	x	x
C[C@@H]1CCCCO[C@@H](CN(C)C(=O)C2CCCCC2)[C@@H](C)CN([C@H](C)CO)C(=O)c2cc(N(C)C)ccc2O1	x	35.3	-17.2	x	x	x	x
C[C@@H]1CCCCO[C@@H](CN(C)S(=O)(=O)c2ccc(Cl)cc2)[C@@H](C)CN([C@@H](C)CO)C(=O)c2cc(NS(=O)(=O)c3ccccc3)ccc2O1	-70.2	x	0.7	x	x	x	x
C[C@H](CO)N1C[C@H](C)[C@H](CN(C)C(=O)C2CCCCC2)OCCCC[C@H](C)Oc2ccc(NC(=O)Nc3cccc4ccccc34)cc2C1=O	23.6	120.7*	-9.5	105.2*	54.0	-16.8	-8.5
COc1ccc(S(=O)(=O)N(C)C[C@@H]2Oc3c(NC(=O)Nc4ccc(C(F)(F)F)cc4)cccc3C(=O)N([C@@H](C)CO)C[C@@H]2C)cc1	19.4	59.6	19.6	x	x	x	x
C[C@@H]1CN([C@H](C)CO)C(=O)c2cc(NC(=O)Cc3ccccc3)ccc2O[C@H]1CN(C)Cc1ccc(C(=O)Nc2ccccc2N)cc1	-51.4	66.0	-6.8	x	x	x	x
C[C@H]1CN([C@@H](C)CO)S(=O)(=O)c2ccc(Br)cc2O[C@H]1CN(C)Cc1ccccc1	-33.7	77.4	-3.8	x	x	x	x
C[C@@H]1CN([C@@H](C)CO)C(=O)c2cc(NS(=O)(=O)c3ccc(F)cc3)ccc2O[C@@H](C)CCCCO[C@H]1CN(C)C(=O)Nc1cccc2ccccc12	-85.8*	100.4*	-7.8	108.5*	33.4	-21.2	-16.3
CN1C(=O)c2cc(NC(=O)c3ccc(C(F)(F)F)cc3)ccc2OC[C@@H]2O[C@@H](CC(=O)NC3Cc4ccccc4C3)CC[C@@H]21	-12.6	79.0	x	x	x	x	x
N#Cc1cccc(-c2ccc3c(c2)[C@H]2[C@H](CCN2C(=O)c2ccc4c(c2)OCO4)[C@@H](CO)N3)c1	-75.3	97.5*	-3.9	102.9*	99.7*	9.9	37.4*
C[C@@H]1CN([C@@H](C)CO)C(=O)c2cc(NS(=O)(=O)c3ccccc3)ccc2O[C@@H](C)CCCCO[C@@H]1CN(C)C(=O)Nc1ccccc1	-55.5	x	x	x	x	x	x
C[C@H]1CN([C@@H](C)CO)C(=O)c2cc(NC(=O)C3CCCCC3)ccc2O[C@H]1CN(C)Cc1ccc(C(F)(F)F)cc1	-5.3	15.5	8.0	x	x	x	x

Screening results deposited in PubChem by Broad Institute.
